Results on 28 molecules are retold here after PubChem BioAssay AID1117361 (Southern Research Institute, 2015).

The campaign covered roughly 3,600 compounds. About 900 (25%) were called active. No rule for the calls is given here. Not all results are given here. Entries with a potency or affinity are not part of this list.

For this test, the target named is Protein Tat (Human immunodeficiency virus type 1 group M subtype B (isolate HXB2)) (UniProt P04608). Briefly: HIV-1 Tat–TAR interaction blockers – biochemical, fluorescence polarization, FAM-labeled TAR RNA, counter-screen for Vif-APOBEC3G degradation inhibitor project, dose response (AID 1117361). The settings on record: Tat-TAR RNA binding; series mostly up to 100 µM.
For the molecule `CC1=C(C(=O)OCCOc2ccccc2)C(c2ccc(C)o2)C2=C(CC(C)(C)CC2=O)N1` (stereo not drawn), the outcome was inactive. The same measure for `CCN(CC)S(=O)(=O)N1CCC(C(=O)NCC2COc3ccccc3O2)CC1` (stereo not drawn): “inactive”. `N/C(=N\OC(=O)COc1ccc([N+](=O)[O-])cc1)c1cccnc1`: the call was inactive. The same measure for `O=C(NCc1cccc(F)c1)C1CCN(S(=O)(=O)Cc2ccccc2)CC1`: “inactive”. The entry for `O=C(CSc1nnc(Cc2ccc(Cl)cc2)o1)Nc1ccccc1` is “inactive”; for `CC1CCCC(NC(=O)Cn2cc3c(n2)CCCCC3)C1C` (stereo not drawn) it is “inactive”; for `COCCn1cc(C(=O)NCc2cccs2)c2c3ccccc3n(C)c2c1=O` it is “inactive”.

On to `Cc1ccc2c(c1)N=C(c1ccc(Cl)cc1)CO2`, for which the outcome was inactive.

As for `COc1ccc(NC(=O)Nc2cccs2)cc1OC`, the call was inactive. Turning to `CCOC(=O)C1CCCN(c2c(NCCN(CC)c3ccccc3)c(=O)c2=O)C1` (stereo not drawn), the call was inactive.

For `CCOC(=O)C1CCCN(C(=O)c2ccc3c(c2)OCO3)C1` (stereo not drawn), the result was inactive. The entry for `COc1cc(C(=O)Oc2cccc(Nc3ncnc4ccccc34)c2)cc(OC)c1OC` is “inactive”; for `COc1ccc2c(c1)C1CC(C)(NC(=O)C1C(=O)c1ccccc1)O2` (stereo not drawn) it is “inactive”. As to `COc1ccc(/C=N/N=C2/NC(=O)C(c3ccccc3)S2)c(OC)c1` (stereo not drawn), the result was inactive. With `COc1cc(/C=N/N=C2/NC(=O)C(c3ccccc3)S2)ccc1O` (stereo not drawn), the call was inactive. Take `Cc1[nH]c2ccccc2c1C(=O)CN1C(=O)NC(C)(c2ccc(Cl)cc2Cl)C1=O` (stereo not drawn): the molecule was called inactive.

For the molecule `CCN(CC(=O)NCc1cccs1)C(=O)c1ccc([N+](=O)[O-])o1`, the molecule was called inactive. `Cc1cc(C)n2nc(C(=O)OCC(=O)N(C)CC(=O)Nc3ccc(F)cc3)nc2n1`: the molecule was called inactive.

In the case of `COc1ccc(-c2cc(C(=O)N(C)CC(=O)Nc3ccccc3Br)c3ccccc3n2)cc1OC`, the call was inactive. Regarding `COc1ccc(C(=O)Nc2cccnc2)cc1S(=O)(=O)N1CCOCC1`, the outcome was inactive. Regarding `COc1ccc(OC)c(NC(=O)COC(=O)c2ccc(OC)c(S(=O)(=O)N3CCOCC3)c2)c1`, the molecule was called inactive.

As for `COc1cccc(NC(=O)CN(C)C(=O)CCCc2nc3ccccc3s2)c1`, the molecule was called inactive.

With `CN(CC(=O)Nc1cccc(F)c1)C(=O)c1cc(-c2ccco2)nc2ccccc12`, the call was inactive. `CC(=NC1CCCC1)c1c(C)[nH]n(-c2nc3ccccc3s2)c1=O`: the molecule was called inactive. The entry for `c1ccc(-c2cc(-c3nnc4n3N=C(c3ccc5ccccc5c3)CS4)[nH]n2)cc1` is “inactive”. `O=[N+]([O-])c1cccc(/C(=N/N=C/c2ccccc2Br)C23CN4CN(CN(C4)C2)C3)c1`: the outcome is “inactive [at 50 µM]”.

In the case of `COC(=O)c1c(NC(=O)COC(=O)c2ccc(NC(=O)CC#N)cc2)sc2c1CCCCC2`, the molecule was classed as inactive. `O=C(CSc1nc2cc([N+](=O)[O-])ccc2n1-c1ccccc1)NCc1ccc2c(c1)OCO2`: the outcome was inactive.
